In PubChem BioAssay (NCI) one finds growth data, which are given here for 40 molecules.

This is part of a sample that, as a whole, favours compounds with a hit. Of some 83,000 tested, about 20% had one in any assay.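 Method: cells in 96-well plates; compound added at one concentration; 48 h incubation; percent growth measured; values under 10 scored active.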 Calls of active or inactive are those of the source.

The assay concerns IGROV1 ovarian. The experiment in a line: NCI-60 one-dose screen, 48 h (100 = growth as untreated, 0 = no growth, -100 = all killed). As to conditions: 10 µM. On the procedure: Growth inhibition of the IGROV1 human tumor cell line is measured as a screen for anti-cancer activity. Cells are grown in 96 well plates and exposed to the test compound for 48 hours. Compounds are tested at a single concentration, which is 10^-5 M for most compounds. The reported endpoint is percent growth (GI% or GIPRCNT), where numbers from 0 - 100% represent growth inhibition, and numbers from -100% - 0 represent cell death. For example, a value of 40 represents 60% growth inhibition. A value of 0 means no net growth occurred over the course of the experiment. A value of -40 indicates 40% of cells at the beginning of the experiment died by the end of the experiment. A value of -100 means all cells are dead at the end of the experiment.
NCI-60 Human Tumor Cell Lines Screen was performed using the standard one-dose NCI protocol, which is described in more detail at https://dtp.cancer.gov/discovery_development/nci-60/default.htm.
Compounds with GIPRCNT values below 10 were considered active. Activity score was based on GIPRCNT using the following formula: […]
Score is 0 for GIPRCNT values of 100 or above, 50 for GIPRCNT values of 0, and 100 for GIPRCNT values of -100.
In the case of `Clc1ccc(Nc2ccnc(NCCCNc3ccnc4cc(Cl)ccc34)n2)cc1`, the growth was -6.05% (active). Next, `CCc1ccc2c(c1)N(CCO)C1=C(C(=O)OC1)C2c1cc(OC)c(OC)c(OC)c1` (stereo not given): 10.1% (inactive). Consider `Cc1ccc(Nc2nnc(-c3cc(-c4ccncc4)n(-c4ccccc4)n3)s2)cc1`, for which the growth was 89.2% (inactive).

Regarding `O=C1/C(=C\c2ccccc2)CN(C(=O)c2ccccc2F)C/C1=C\c1ccccc1`, the growth was -11.2% (active). Next, `COc1cc(Cc2cc(-c3ccc(Cl)cc3)n[nH]c2=O)ccc1O`: 112% (inactive); `Nc1cc2c(cc1Cl)-c1ccc([N+](=O)[O-])cc1/C2=N\O`: 57.1% (inactive). Take `CCN1CCN(c2nc3ccccc3c3c(=O)c4ccccc4sc23)CC1`: the growth is 36.3% (inactive). As for `O=C(Nc1cccc(-n2cc(-c3ccncc3)c(-c3cc(O)cc(Cl)c3)n2)c1)c1cc(C(F)(F)F)cc(C(F)(F)F)c1`, the figure is 73% (inactive); as for `ClC(Cl)(Cl)c1nc2nccnc2[nH]1`, 103% (inactive). On to `S=C1SCC(c2ccccc2)S1` (stereo not given), for which the growth was 114% (inactive).

For the molecule `Nc1ncn(C2OC(CO)C(O)C2O)c(=O)n1` (stereo not given), the growth was -39.8% (active).

`Cc1c(Cl)cccc1NC(=O)c1sc2nc3c(cc2c1N)C(=O)CCC3`: the growth was 9.61% (active). As to `N#CCCN1C/C(=C/c2ccccc2)C(=O)/C(=C/c2ccccc2)C1`, the growth is 55.8% (inactive).

Regarding `COc1cccc(Cn2c(-c3nonc3N)nc3ccccc32)c1`, the growth was 28.1% (inactive). In the case of `N#Cc1ncc(-c2ccc(C(F)(F)F)cc2)c(NCc2cc(C(F)(F)F)cc(C(F)(F)F)c2)n1`, the growth is 40.6% (inactive). As to `CCc1ccc2c(c1)N(CCO)C1=C(C(=O)OC1)C2c1ccccc1` (stereo not given), the growth is 95.8% (inactive). Take `O=C(Nc1cccc(-n2cc(-c3ccncc3)c(-c3ccc(O)c(Cl)c3)n2)c1)c1cc(C(F)(F)F)cc(C(F)(F)F)c1`: the growth was 71.8% (inactive). For `COc1cc(C2CC(c3ccc(Nc4ccnc5cc(Cl)ccc45)cc3)=NN2c2ccc(Cl)cc2)cc(OC)c1OC` (stereo not given), the growth is 57.5% (inactive). As to `Cc1cccc2c1O/C(=C\c1ccc([N+](=O)[O-])o1)C2=O`, the growth was -34.7% (active). For the molecule `COc1ccc(N=C2C(=Nc3ccc(OC)cc3)N(c3ccc(N(C)C)cc3)C(=S)N2c2ccc(OC)cc2)cc1`, the growth was 107% (inactive). On to `CCOC(=O)c1ccc(NC(=O)Nc2ncc(Cl)cc2Cl)cc1`, for which the growth was 115% (inactive). On to `COc1ccc(-c2nc(-c3nc4cc(Cl)c(Cl)cc4[nH]3)c3ccccn23)cc1`, for which the growth was 75.9% (inactive). On to `COC(=O)C1(C)Cc2cc(OC(C)=O)c(OC(C)=O)cc2N1` (stereo not given), for which the growth was 27.1% (inactive). Turning to `CC/C(C)=C(\C)C(=O)O`, the growth was 104% (inactive).

Take `CN(C)CCN1C(=O)c2cccc3c(-c4ccc5ncn(C6CCCCC6)c5c4)ccc(c23)C1=O`: the growth is 20.4% (inactive). As for `CCN(CC)CCSCCN(CC)CC`, the figure is 109% (inactive); as for `CC(=O)OCc1cc(-c2nc3ccccc3[nH]c2=O)nn1-c1ccc(Cl)cc1`, 93.2% (inactive). As to `CCCCCCCCCCCC[n+]1ccc(C(N)=O)cc1`, the growth was -18.7% (active). Consider `CC(=O)C1CCC2C3CC(F)C4=CC(=O)CCC4(C)C3C(O)CC12C` (stereo not given), for which the growth was 97.2% (inactive).

With `C/C(=N\Nc1nc2ccccc2s1)c1ccncn1`, the growth was -22.2% (active). Next, `NC1=NC(=O)C(c2ccccc2)(c2ccccc2)S1`: 115% (inactive); `CCOC1(OCC)OC(c2ccccc2)=C(C#N)C(/C=C\c2ccccc2)C1(OCC)OCC` (stereo not given): 85.6% (inactive). With `Fc1ccc(-c2nnc(-c3c(-c4ccc(F)cc4)nc4ccccn34)o2)cc1`, the growth was 114% (inactive). In the case of `O=C1/C(=C\c2ccc(Cl)cc2)CN(C(=O)c2ccccc2)C/C1=C\c1ccc(Cl)cc1`, the growth was 4.31% (active). Regarding `CN(C)Cc1cn(-c2ncc(-c3ccc(C(F)(F)F)cc3)c(NC3CCCCCC3)n2)nn1`, the growth is 71.3% (inactive). As for `CCOCC(=O)C(C#N)c1ccc(Cl)c(Cl)c1` (stereo not given), the figure is 101% (inactive); as for `O=C1/C(=C/c2ccc(Cl)cc2)SC(=Nc2ccc(Cl)cc2)N1Cc1nc2ccccc2[nH]1`, 64.8% (inactive).

With `O=C1OCC2=C1C(c1cccc(Cl)c1)c1cc3c(cc1N2CCO)OCCO3` (stereo not given), the growth was 22.2% (inactive).

As for `COc1ccccc1/C=C/C(=O)c1ccccc1`, the growth was 28.8% (inactive). On to `CC1CN(Cc2ccccc2)C(=O)NC1=O` (stereo not given), for which the growth is 124% (inactive).
